# Reference: PubChem BioAssay (NCI)
# The panel holds about 83,000 compounds, 20% with a hit somewhere; the sample as a whole holds those more often.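 Plates (96-well) were seeded with cells, treated with compound at one concentration, and incubated for 48 hours before percent growth was determined.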 A number with no mark means an inactive call. Activity calls are given as the source filed them. How the source made its calls: active means growth percent below 10; inactive means the rest.
# Tested on: SK-OV-3 ovarian
# Assay: NCI-60 one-dose screen, 48 h (100 = growth as untreated, 0 = no growth, -100 = all killed)
# Details: 10 µM
row,SMILES,growth
1,Cc1ccc(C(=O)N/C(=C2/OCCN2C)[P+](c2ccccc2)(c2ccccc2)c2ccccc2)cc1,104%
2,CN(C)c1ccc(/C=C/c2nc3ccccc3c(=O)n2CC(=O)Nc2ccc(Cl)cc2)cc1,84.8%
3,Cc1ccc(CNC(=O)Cc2ccc3c(c2)CN(C2CCC(=O)NC2=O)C3=O)cc1 (configuration not stated),18.4%
4,Cc1ccn2c(C(=O)c3ccccc3)cc(-c3cc(-c4ccc(N(C)C)cc4)c(C#N)c(N)n3)c2c1,65.2%
5,CCOP(=O)(OCC)O[C@H]1CCC(=O)[C@@H]2[C@H]1[C@H]1C[C@@H]3[C@@]4(C)CCCC(C)(C(=O)OC)[C@@H]4CC[C@@]23C=C1C(C)C (some centres not stated),54%
6,C#CCNC(=O)CCC(=O)OC[C@]12CC[C@@H](C(=C)C)[C@@H]1C1CC[C@@H]3[C@@]4(C)CCCNC(C)(C)[C@@H]4CC[C@@]3(C)[C@]1(C)CC2 (some centres not stated),26.9%
7,C/C(=N\N=C\c1ccc(N(C)C)cc1)c1ccc2c(c1)Nc1ccccc1S2,87.8%
8,O=C(Nc1ccc(Cl)c([N+](=O)[O-])c1)Nc1ccc(Cl)c([N+](=O)[O-])c1,79.4%
9,COc1ccc(CN2[C@H](C(=O)NCc3ccc(C(=O)NO)cc3)Cc3c([nH]c4ccccc34)[C@H]2C2CC2)cc1,62%
10,O=C(NO)c1ccc(CNC(=O)[C@H]2Cc3c([nH]c4ccccc34)[C@H](c3ccc(Cl)cc3)N2)cc1,-12.7% (active)
11,O=C(Cn1nc(-c2ccccc2)ccc1=O)NN1C(=O)c2ccccc2C1=O,117%
12,OCc1[nH]nc2cc(Nc3ncc4ccc(Br)c(OC5CCC(O)CC5)c4n3)ccc12 (configuration not stated),13.7%
13,COc1cc2c3c(n(CCCNCCO)c(=O)c2cc1OC)-c1nc2c(cc1C3=O)OCO2,-14.2% (active)
14,COc1ccc(CN2[C@H](C(=O)NCCCCCCC(=O)NO)Cc3c([nH]c4ccccc34)[C@H]2C2CC2)cc1,-33.5% (active)
15,COc1ccc(C2N(c3ccc(Br)cc3)N=C(C(C)=O)N2[C@H]2[C@H](OC(C)=O)O[C@H](COC(C)=O)[C@@H](OC(C)=O)[C@@H]2OC(C)=O)cc1 (some centres not stated),61.4%
16,CN1C(=O)N(C)C2SC(N/N=C/c3cccs3)=NC21 (configuration not stated),40.7%
17,Cc1cc(C)nc(/N=C(\N)Nc2ccc(S(=O)(=O)Nc3nc(C)cc(C)n3)cc2)n1,106%
18,O=C(Cc1ccc2c(c1)CN(C1CCC(=O)NC1=O)C2=O)NCCc1ccccc1 (configuration not stated),28%
19,CCNCCCn1c2c(c3cc(OC)c(OC)cc3c1=O)C(=O)c1cc3c(nc1-2)OCO3,35.4%

row,SMILES,growth
1,O=C(CNc1nc(-c2ccccc2)cs1)Nc1ccc(Cl)cc1[N+](=O)[O-],-6.03% (active)
2,Cc1ccc2nc(-c3ccc(-c4nnc(SCC(=O)Nc5ccc(Cl)cc5)o4)cc3)[nH]c2c1,79.3%
3,Cc1ccc(C(=O)NNC(=O)CSc2nc3ccccc3c(=O)[nH]2)cc1,116%
4,CN(C)CCNC(=O)OCCCCOc1cc(O)c2c(=O)cc(-c3ccccc3)oc2c1,99.1%
5,CCCCSc1nc(Nc2ccc(/C(C)=N/NC(N)=S)cc2)c(C#N)c(-c2ccccc2)n1,108%
6,O=c1[nH]c2ccccc2cc1CSc1ccc(Nc2nccc(-c3ccc4c(c3)OCO4)n2)cc1,116%
7,COc1cc2oc(-c3cccc(C(=O)Nc4ccc(Cl)cc4)c3)cc(=O)c2c(OCCNC(=O)CNC(=O)OC(C)(C)C)c1OC,92.7%
8,Cc1ccc2nc(-c3ccc(-c4nnc(SCC(=O)Nc5ccc(Br)cc5)o4)cc3)[nH]c2c1,72.1%
9,COc1ccc(CN2[C@@H](C(=O)NCc3ccc(C(=O)NO)cc3)Cc3c([nH]c4ccccc34)[C@@H]2C)cc1,-8.39% (active)
10,O=C(CNc1nc(-c2ccccc2)cs1)Nc1cccc(Cl)c1,37.7%
11,NS(=O)(=O)c1ccc(NC(=O)CSc2ccc(-c3ccc(Cl)cc3)nn2)c(Br)c1,60.2%
12,Clc1ccc2c(N/N=C/c3c[nH]c4ccc(Br)cc34)ccnc2c1,-84.7% (active)
13,Cc1ccc(-c2ccc(SCC(=O)Nc3ccc(S(N)(=O)=O)cc3Br)nn2)cc1,101%
14,CC(=O)Nc1ccc(-c2cn(-c3cccc(C(=O)Nc4cccc(OC(F)(F)F)c4)c3)nn2)cn1,93.9%
15,CCOC(=O)N/C(=C1/OCCN1C)[P+](c1ccccc1)(c1ccccc1)c1ccccc1,95.1%
16,O=C(NO)c1ccc(CNc2nc(-c3ccccc3)c3ccccc3n2)cc1,-39.1% (active)
17,Cc1cc(C)nc(NS(=O)(=O)c2ccc(N/C(N)=N/c3nccc(-c4cccs4)n3)cc2)n1,84.4%
18,COc1cnc2c(c1)C(=O)c1c-2n(CCCNCCO)c(=O)c2cc(OC)c(OC)cc12,7.28% (active)
